The results in this text go back to article PMC7862700, “An all-to-all approach to the identification of sequence-specific readers for epigenetic DNA modifications on cytosine”.

Holding throughout (assay): DAPPL (digital affinity profiling via proximity ligation, sequencing); 10 mM Tris-HCl pH 7.5, 50 mM NaCl, 1 mM DTT, 4% glycerol, room temperature, 30 min; GST-TFs on glutathione beads, 16-mer random dsDNA library, 0.1% formaldehyde crosslink after washing; high values mean tight binding
Holding throughout (conditions): protein: recombinant; tags: N-terminal GST; dsDNA, one strand shown

One assay addresses T1, FLI1 (Homo sapiens, UniProt Q01543 1-452).
T1 sequence: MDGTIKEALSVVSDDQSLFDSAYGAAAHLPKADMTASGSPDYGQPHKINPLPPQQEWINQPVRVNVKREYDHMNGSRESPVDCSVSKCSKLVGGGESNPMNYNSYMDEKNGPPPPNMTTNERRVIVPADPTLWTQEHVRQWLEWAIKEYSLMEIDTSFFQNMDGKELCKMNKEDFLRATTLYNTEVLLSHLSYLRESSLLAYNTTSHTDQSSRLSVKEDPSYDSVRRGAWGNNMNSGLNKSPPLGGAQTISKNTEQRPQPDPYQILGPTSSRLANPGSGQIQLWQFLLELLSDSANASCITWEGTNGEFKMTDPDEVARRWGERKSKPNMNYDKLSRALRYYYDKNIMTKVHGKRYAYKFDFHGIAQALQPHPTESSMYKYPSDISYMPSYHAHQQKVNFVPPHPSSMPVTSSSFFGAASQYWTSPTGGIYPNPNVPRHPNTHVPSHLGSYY
The method in brief: (§1)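 Binding signal is each hexamer's read frequency for a factor divided by its frequency in the tag-only sample. The factors were GST-fused human transcription factors from yeast, captured on glutathione beads, DNA-barcoded and pooled with that sample. Pools were incubated with 200 nmole of a random double-stranded 16-mer DNA library in Tris/NaCl/DTT/glycerol buffer at room temperature for 30 min, then washed, crosslinked with 0.1% formaldehyde, proximity-ligated with BsaI/T4 ligase (1 h, 37 °C), PCR-amplified and sequenced on an Illumina NextSeq500.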

A further assay concerns the target T2, ELK1 (Homo sapiens, UniProt P19419 1-428).
T2 sequence: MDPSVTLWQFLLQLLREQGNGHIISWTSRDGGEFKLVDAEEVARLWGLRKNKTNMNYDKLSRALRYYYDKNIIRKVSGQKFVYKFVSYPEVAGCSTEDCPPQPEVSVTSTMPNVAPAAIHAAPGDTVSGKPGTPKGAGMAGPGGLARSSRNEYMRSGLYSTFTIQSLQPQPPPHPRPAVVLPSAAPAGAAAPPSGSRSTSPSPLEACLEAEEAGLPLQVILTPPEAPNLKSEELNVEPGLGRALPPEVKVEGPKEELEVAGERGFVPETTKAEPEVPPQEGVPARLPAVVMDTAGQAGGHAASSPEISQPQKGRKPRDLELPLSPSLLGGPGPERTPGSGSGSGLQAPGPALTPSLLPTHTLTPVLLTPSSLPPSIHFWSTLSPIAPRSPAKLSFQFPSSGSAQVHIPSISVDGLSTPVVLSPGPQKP
The method in brief: as §1

A further assay has as its target T3, GABPA (Homo sapiens, UniProt Q06546 1-454).
T3 sequence: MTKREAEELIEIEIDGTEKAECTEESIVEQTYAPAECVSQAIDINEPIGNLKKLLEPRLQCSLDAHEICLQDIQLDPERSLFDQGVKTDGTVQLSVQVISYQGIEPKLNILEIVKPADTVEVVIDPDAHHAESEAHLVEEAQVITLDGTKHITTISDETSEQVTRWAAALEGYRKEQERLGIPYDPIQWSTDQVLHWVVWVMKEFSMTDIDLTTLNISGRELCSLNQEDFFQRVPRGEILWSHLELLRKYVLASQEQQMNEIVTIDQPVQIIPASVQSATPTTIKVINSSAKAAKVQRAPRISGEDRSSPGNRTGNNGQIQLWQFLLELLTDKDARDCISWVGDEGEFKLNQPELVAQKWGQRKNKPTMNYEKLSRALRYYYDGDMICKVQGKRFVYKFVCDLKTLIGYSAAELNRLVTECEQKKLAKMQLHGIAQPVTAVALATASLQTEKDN
The method in brief:
as §1

In another assay the target is T4, ERG (Homo sapiens, UniProt P11308 1-479).
T4 sequence: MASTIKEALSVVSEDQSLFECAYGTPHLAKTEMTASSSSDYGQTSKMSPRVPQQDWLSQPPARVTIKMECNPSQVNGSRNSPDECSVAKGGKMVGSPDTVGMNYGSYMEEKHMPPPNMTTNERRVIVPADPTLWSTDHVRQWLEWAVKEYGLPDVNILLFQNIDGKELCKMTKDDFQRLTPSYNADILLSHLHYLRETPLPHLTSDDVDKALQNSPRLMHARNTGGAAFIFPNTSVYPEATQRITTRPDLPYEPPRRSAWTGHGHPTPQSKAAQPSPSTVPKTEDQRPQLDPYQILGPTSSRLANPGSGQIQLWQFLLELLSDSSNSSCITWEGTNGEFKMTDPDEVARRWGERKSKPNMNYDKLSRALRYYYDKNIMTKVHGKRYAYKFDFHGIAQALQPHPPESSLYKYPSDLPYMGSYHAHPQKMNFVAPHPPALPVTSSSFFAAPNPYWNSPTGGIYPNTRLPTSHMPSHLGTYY
The method in brief: as §1

A further assay addresses ELF1 (Homo sapiens, UniProt P32519 1-619). An outline of the steps: as §1
The next assay has as its target T5, EHF (Homo sapiens, UniProt Q9NZC4 1-300).
T5 sequence: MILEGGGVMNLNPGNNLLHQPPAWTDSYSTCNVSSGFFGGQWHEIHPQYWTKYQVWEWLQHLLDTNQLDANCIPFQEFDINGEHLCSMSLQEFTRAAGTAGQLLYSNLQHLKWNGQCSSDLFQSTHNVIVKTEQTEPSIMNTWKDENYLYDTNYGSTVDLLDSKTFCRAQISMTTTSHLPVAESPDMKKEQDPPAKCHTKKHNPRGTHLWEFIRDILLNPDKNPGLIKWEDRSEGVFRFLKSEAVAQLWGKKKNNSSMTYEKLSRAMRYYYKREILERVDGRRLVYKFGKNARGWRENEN
An outline of the steps: as §1

For another assay, the target named is SPI1 (Homo sapiens, UniProt P17947 1-270). An outline of the steps: as §1
The next assay addresses SPIB (Homo sapiens, UniProt Q01892 1-262). An outline of the steps: as §1
Another assay addresses T6, ELK3 (Homo sapiens, UniProt P41970 1-407).
T6 sequence: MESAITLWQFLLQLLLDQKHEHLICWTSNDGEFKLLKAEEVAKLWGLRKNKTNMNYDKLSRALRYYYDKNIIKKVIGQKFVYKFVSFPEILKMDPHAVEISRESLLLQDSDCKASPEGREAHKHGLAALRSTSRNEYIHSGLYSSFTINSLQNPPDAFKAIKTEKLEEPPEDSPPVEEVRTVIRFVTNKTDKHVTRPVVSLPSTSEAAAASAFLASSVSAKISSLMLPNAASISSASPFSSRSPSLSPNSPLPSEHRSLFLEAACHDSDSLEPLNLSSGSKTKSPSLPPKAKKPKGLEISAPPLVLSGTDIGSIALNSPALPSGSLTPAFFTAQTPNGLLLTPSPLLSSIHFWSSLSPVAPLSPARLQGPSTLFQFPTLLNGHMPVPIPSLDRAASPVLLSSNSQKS
An outline of the steps: as §1

Sequence of ELF1 (P32519 whole entry): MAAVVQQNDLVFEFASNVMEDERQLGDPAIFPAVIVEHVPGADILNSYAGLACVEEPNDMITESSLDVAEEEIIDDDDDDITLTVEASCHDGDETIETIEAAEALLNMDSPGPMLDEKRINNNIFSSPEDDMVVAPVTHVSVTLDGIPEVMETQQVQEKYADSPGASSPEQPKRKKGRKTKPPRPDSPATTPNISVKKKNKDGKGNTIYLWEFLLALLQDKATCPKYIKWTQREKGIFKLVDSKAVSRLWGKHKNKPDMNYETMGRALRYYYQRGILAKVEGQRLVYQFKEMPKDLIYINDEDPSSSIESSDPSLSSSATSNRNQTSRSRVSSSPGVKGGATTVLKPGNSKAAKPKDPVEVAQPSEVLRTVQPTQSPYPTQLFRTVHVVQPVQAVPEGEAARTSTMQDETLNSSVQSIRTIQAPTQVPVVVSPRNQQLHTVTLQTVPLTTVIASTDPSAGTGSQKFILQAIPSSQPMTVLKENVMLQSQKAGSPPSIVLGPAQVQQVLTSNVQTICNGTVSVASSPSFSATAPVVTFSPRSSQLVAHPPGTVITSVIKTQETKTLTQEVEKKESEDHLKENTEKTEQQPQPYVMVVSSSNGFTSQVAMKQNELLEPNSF
Sequence of SPIB (Q01892 whole entry): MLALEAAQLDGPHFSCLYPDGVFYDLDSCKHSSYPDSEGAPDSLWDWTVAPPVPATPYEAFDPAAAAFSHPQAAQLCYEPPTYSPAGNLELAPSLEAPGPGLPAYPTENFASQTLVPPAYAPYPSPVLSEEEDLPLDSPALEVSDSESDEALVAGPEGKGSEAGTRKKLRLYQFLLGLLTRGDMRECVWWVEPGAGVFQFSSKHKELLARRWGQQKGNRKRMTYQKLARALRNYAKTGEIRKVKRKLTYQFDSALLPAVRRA

In the case of TTGATA, the binding signal with FLI1 is 1.23 fold enrichment (6-mer frequency, TF over GST control); with ELK1 it was 1.29 fold enrichment (6-mer frequency, TF over GST control); with GABPA, 1.31 fold enrichment (6-mer frequency, TF over GST control); with ERG, 1.17 fold enrichment (6-mer frequency, TF over GST control); with ELF1, 1.24 fold enrichment (6-mer frequency, TF over GST control); with EHF it was 1.14 fold enrichment (6-mer frequency, TF over GST control). In addition, the binding signal is 1.14 fold enrichment (6-mer frequency, TF over GST control) with SPI1; 1.08 fold enrichment (6-mer frequency, TF over GST control) with SPIB; 1.01 fold enrichment (6-mer frequency, TF over GST control) with ELK3.

As to GCCTTG, the binding signal is 1.34 fold enrichment (6-mer frequency, TF over GST control) with FLI1; 1.27 fold enrichment (6-mer frequency, TF over GST control) in the assay with ELK1; 1.33 fold enrichment (6-mer frequency, TF over GST control) with GABPA; 1.26 fold enrichment (6-mer frequency, TF over GST control) with ERG; 1.29 fold enrichment (6-mer frequency, TF over GST control) in the assay with ELF1; 1.24 fold enrichment (6-mer frequency, TF over GST control) in the assay with EHF. The binding signal was 1.25 fold enrichment (6-mer frequency, TF over GST control) in the assay with SPI1; 1.23 fold enrichment (6-mer frequency, TF over GST control) in the assay with SPIB; 1.18 fold enrichment (6-mer frequency, TF over GST control) with ELK3.

Take CCTGGA: the binding signal with FLI1 is 1.53 fold enrichment (6-mer frequency, TF over GST control); in the assay with ELK1, 1.44 fold enrichment (6-mer frequency, TF over GST control); with GABPA it was 1.43 fold enrichment (6-mer frequency, TF over GST control); in the assay with ERG, 1.45 fold enrichment (6-mer frequency, TF over GST control); with ELF1, 1.4 fold enrichment (6-mer frequency, TF over GST control); with EHF it was 1.44 fold enrichment (6-mer frequency, TF over GST control). For the same sequence, the binding signal in the assay with SPI1 is 1.21 fold enrichment (6-mer frequency, TF over GST control); with SPIB, 1.5 fold enrichment (6-mer frequency, TF over GST control); with ELK3, 1.39 fold enrichment (6-mer frequency, TF over GST control).

TCCGTA: the binding signal is 1.57 fold enrichment (6-mer frequency, TF over GST control) with FLI1; 1.63 fold enrichment (6-mer frequency, TF over GST control) with ELK1; 1.59 fold enrichment (6-mer frequency, TF over GST control) with GABPA; 1.52 fold enrichment (6-mer frequency, TF over GST control) with ERG; 1.59 fold enrichment (6-mer frequency, TF over GST control) in the assay with ELF1; 1.6 fold enrichment (6-mer frequency, TF over GST control) with EHF. For the same sequence, the binding signal was 1.69 fold enrichment (6-mer frequency, TF over GST control) in the assay with SPI1; 1.58 fold enrichment (6-mer frequency, TF over GST control) with SPIB; 1.62 fold enrichment (6-mer frequency, TF over GST control) with ELK3.

For the sequence AATCAA, the binding signal in the assay with FLI1 was 1.1 fold enrichment (6-mer frequency, TF over GST control); in the assay with ELK1, 1.18 fold enrichment (6-mer frequency, TF over GST control); in the assay with GABPA, 1.15 fold enrichment (6-mer frequency, TF over GST control); with ERG, 1.21 fold enrichment (6-mer frequency, TF over GST control); in the assay with ELF1 it was 1.17 fold enrichment (6-mer frequency, TF over GST control); in the assay with EHF, 1.12 fold enrichment (6-mer frequency, TF over GST control). Moreover, the binding signal in the assay with SPI1 was 1.15 fold enrichment (6-mer frequency, TF over GST control); in the assay with SPIB, 1.14 fold enrichment (6-mer frequency, TF over GST control); in the assay with ELK3, 1.14 fold enrichment (6-mer frequency, TF over GST control).

Regarding GTATCC, the binding signal with FLI1 was 1.88 fold enrichment (6-mer frequency, TF over GST control); with ELK1, 1.9 fold enrichment (6-mer frequency, TF over GST control); with GABPA it was 1.78 fold enrichment (6-mer frequency, TF over GST control); with ERG it was 1.89 fold enrichment (6-mer frequency, TF over GST control); with ELF1, 1.89 fold enrichment (6-mer frequency, TF over GST control); with EHF, 1.92 fold enrichment (6-mer frequency, TF over GST control). For the same sequence, the binding signal was 1.7 fold enrichment (6-mer frequency, TF over GST control) with SPI1; 1.89 fold enrichment (6-mer frequency, TF over GST control) in the assay with SPIB; 1.88 fold enrichment (6-mer frequency, TF over GST control) with ELK3.

As to ATGGTA, the binding signal is 1.39 fold enrichment (6-mer frequency, TF over GST control) with FLI1; 1.44 fold enrichment (6-mer frequency, TF over GST control) in the assay with ELK1; 1.39 fold enrichment (6-mer frequency, TF over GST control) with GABPA; 1.33 fold enrichment (6-mer frequency, TF over GST control) with ERG; 1.36 fold enrichment (6-mer frequency, TF over GST control) with ELF1; 1.43 fold enrichment (6-mer frequency, TF over GST control) with EHF. For the same sequence, the binding signal with SPI1 is 1.23 fold enrichment (6-mer frequency, TF over GST control); in the assay with SPIB, 1.42 fold enrichment (6-mer frequency, TF over GST control); with ELK3, 1.36 fold enrichment (6-mer frequency, TF over GST control).

As for AATACG, the binding signal is 1.11 fold enrichment (6-mer frequency, TF over GST control) with FLI1; 1.19 fold enrichment (6-mer frequency, TF over GST control) with ELK1; 1.24 fold enrichment (6-mer frequency, TF over GST control) with GABPA; 1.22 fold enrichment (6-mer frequency, TF over GST control) with ERG; 1.12 fold enrichment (6-mer frequency, TF over GST control) in the assay with ELF1; 1.18 fold enrichment (6-mer frequency, TF over GST control) in the assay with EHF. For the same sequence, the binding signal is 1.32 fold enrichment (6-mer frequency, TF over GST control) in the assay with SPI1; 1.25 fold enrichment (6-mer frequency, TF over GST control) in the assay with SPIB; 1.26 fold enrichment (6-mer frequency, TF over GST control) in the assay with ELK3.
